This is a sample that favours compounds with a hit; in the whole collection about 2.5% have one here.
L3MBTL1 inh – blocks human L3MBTL1 | Q9Y468 | AlphaScreen L3MBTL1–H3K9me1 peptide binding | Potency, µM (series often up to 57.1 µM), for the others: at the top dose activity, negative = inhibition, most hits filed as inhibitors | 0.66% of 230,000 active | AID 485360; also: % is scaled to controls: 0 for no effect and ±100 for the full control effect; nearly all actives have a fitted effect of over 60% in size
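AlphaScreen assay: L3MBTL1 (50 nM final) was preincubated 30 min at room temperature with biotinylated H3(1-15)K9me1 peptide (75 nM final), then 30 min with library compounds; streptavidin donor and nickel chelate acceptor beads (10 ug/mL final) added, 30 min dark.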
POLH inh – blocks human DNA polymerase eta activity; recombinant Pol eta, fluorescent DNA replication assay; Q9Y253; Potency, µM (top dose mostly 114 µM), for the others: at the highest dose activity change, negative = inhibition, hits mostly inhibitors; 1.2% of 390,000 active; also: % is scaled to controls: 0 for no effect and ±100 for the full control effect
Target sequence (Q9Y253 whole entry, looked up): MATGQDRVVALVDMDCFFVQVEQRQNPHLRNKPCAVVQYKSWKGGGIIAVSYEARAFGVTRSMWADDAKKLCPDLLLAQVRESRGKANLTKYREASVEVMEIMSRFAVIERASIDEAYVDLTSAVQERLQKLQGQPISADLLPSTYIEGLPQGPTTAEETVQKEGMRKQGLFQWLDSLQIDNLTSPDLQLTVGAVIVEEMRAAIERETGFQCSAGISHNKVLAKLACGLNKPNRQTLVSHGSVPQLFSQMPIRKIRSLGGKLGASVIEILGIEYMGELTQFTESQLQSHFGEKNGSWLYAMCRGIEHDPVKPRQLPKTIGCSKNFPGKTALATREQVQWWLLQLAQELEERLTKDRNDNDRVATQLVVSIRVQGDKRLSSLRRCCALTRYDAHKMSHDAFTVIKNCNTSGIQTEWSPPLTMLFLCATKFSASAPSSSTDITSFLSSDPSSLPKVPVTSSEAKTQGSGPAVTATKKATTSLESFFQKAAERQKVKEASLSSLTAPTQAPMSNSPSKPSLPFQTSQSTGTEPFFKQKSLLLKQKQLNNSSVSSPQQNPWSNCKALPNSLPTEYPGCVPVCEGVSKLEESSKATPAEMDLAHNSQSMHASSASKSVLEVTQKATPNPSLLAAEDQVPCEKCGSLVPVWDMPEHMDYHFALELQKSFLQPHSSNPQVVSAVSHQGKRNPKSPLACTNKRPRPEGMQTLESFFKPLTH
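Pol eta (10 nM) was preincubated with compounds for 15 min at room temperature, after which fluorescent replication substrate (50 nM final) was added to start the reaction. Fluorescence was read kinetically at 0 and 10 min.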
Pol beta inh – DNA polymerase beta (human) inhibition. P06746. Pol beta primer extension/strand displacement, fluorescence kinetic. Potency, µM (series often up to 114 µM), inactives show at the highest dose activity change, negative = inhibition, most hits filed as inhibitors. 1.3% of 340,000 active; also: % is scaled to controls: 0 for no effect and ±100 for the full control effect
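Values derive from four-parameter Hill fits of normalized kinetic data: reads at 0 and 10 min following addition of 50 nM substrate to 10 nM Pol beta preincubated 15 min with compound.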
Pol iota inh – inhibitors of human DNA polymerase iota; Pol iota fluorescent replication assay, 10 min; Q9UNA4; AID 588590; 1% of 390,000 active; Potency, µM (top dose mostly 115 µM), without a hit: at the highest dose activity, negative = inhibition, usual class: inhibitors
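Fluorescent replication assay read twice, at 0 min and 10 min after adding 50 nM (final) substrate. Enzyme (10 nM) and compounds were first incubated 15 min at room temperature; enzyme-free buffer wells were negative controls.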
Pol kappa inh – blocks human DNA polymerase kappa activity | purified Pol kappa, fluorescent DNA synthesis assay, 10 min | Potency, µM (series often up to 107 µM), for the others: at the highest dose activity, negative = inhibition, hits mostly inhibitors | 0.53% of 400,000 active | AID 588579; also: % is scaled to controls: 0 for no effect and ±100 for the full control effect
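Kinetic fluorescence readout at 0 and 10 min followed reaction start with substrate at 50 nM final. Beforehand, enzyme (10 nM Pol kappa) stood 15 min with compound at room temperature; buffer-only wells were negative controls.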
WRN inhibitor – WRN helicase (human) inhibition; Q14191; Potency, µM (doses to about 114 µM), without a hit: top-dose activity change, negative = inhibition, actives largely listed as inhibitors; WRN helicase unwinding, fluorescent forked duplex, kinetic; 0.46% of 360,000 active; also: % is scaled to controls: 0 for no effect and ±100 for the full control effect; nearly all actives have a fitted effect of over 55% in size
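Kinetic red-fluorescence monitoring (525/598 nm) tracks WRN helicase activity after 100 nM fluorophore-quencher forked duplex and 2 mM ATP are added to 20 nM enzyme pretreated 15 min at room temperature with compound.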
Starred values were filed as active, the others as inactive; [ ] = remark or other dose. Calls follow the shape of the dose curve; as a rule, active = well fitted curve in the direction sought with a large enough effect; inconclusive = small, poorly fitted or top-dose-only effect, or another doubt; inactive = no such curve, though single readings can be large; an effect the other way counts as inactive or inconclusive. Potency is read from the fitted curve at half-maximal effect.

What do the screens show for `O=C(COC(=O)c1ccc([N+](=O)[O-])s1)Nc1ccccc1`?
L3MBTL1 inh: inconclusive; POLH inh: inconclusive; Pol beta inh: 6.31µM*; Pol iota inh: 89.1µM*; Pol kappa inh: -3.3%; WRN inhibitor: -3.0%[57.1 µM]

What do the screens show for `COc1ccc(-n2nnnc2C2CCN(S(=O)(=O)c3cc(Cl)ccc3OC)CC2)cc1`?
POLH inh: -14.8%; Pol beta inh: 10.6%; Pol iota inh: 19.6%; Pol kappa inh: 3.8%

Results for COc1ccc(N(C(=O)c2snc(C(N)=O)c2N)C(C(=O)NC2CCCCC2)c2ccc(F)cc2)c(OC)c1 (stereo not given) ?
POLH inh: 22.4µM*; Pol beta inh: 79.4µM*; Pol iota inh: inconclusive; Pol kappa inh: -3.5%; WRN inhibitor: -6.9%

How did NC(=S)n1[nH]c(-c2ccc([N+](=O)[O-])cc2)c(N=Nc2ccc(Cl)cc2)c1=O do in these assays?
L3MBTL1 inh: inconclusive; POLH inh: inconclusive; Pol beta inh: inconclusive; Pol iota inh: 20µM*; Pol kappa inh: inconclusive; WRN inhibitor: inconclusive

What do the screens show for `COc1ccccc1NS(=O)(=O)c1ccc(C)c(C(=O)N2CCN(c3ccc(O)cc3)CC2)c1`?
L3MBTL1 inh: -1.1%; POLH inh: -9.1%; Pol iota inh: -7.8%; Pol kappa inh: -5.9%; WRN inhibitor: -1.0%

How did COc1cc(/C=C2\C(=N)N3N=C(S(C)(=O)=O)SC3=NC2=O)ccc1OC(=O)c1ccco1 do in these assays?
POLH inh: 22.4µM*; Pol beta inh: -12.5%; Pol iota inh: 20µM*; Pol kappa inh: -40.7%; WRN inhibitor: -20.1%

How did COc1ccccc1-c1cnc(C(O)c2ccc(C)c(F)c2)[nH]1 (stereo not given) do in these assays?
WRN inhibitor: 3.1%[57.1 µM]

How did Cc1ccc2oc(=O)cc(CN3CCN(Cc4ccccc4)CC3)c2c1 do in these assays?
POLH inh: 2.7%; Pol beta inh: -5.8%; Pol iota inh: -17.8%; Pol kappa inh: 2.9%; WRN inhibitor: -4.2%

What do the screens show for `O=C(c1nnsc1S(=O)c1ccc(Cl)cc1)N1CCOCC1` (stereo not given)?
L3MBTL1 inh: -20.6%; POLH inh: 1.6%; Pol beta inh: 3.8%; Pol iota inh: inconclusive; Pol kappa inh: -3.4%; WRN inhibitor: 25.1µM*

How did CCC(=O)/C=C1/Sc2ccc(OC)cc2N1CCO do in these assays?
L3MBTL1 inh: -6.1%; POLH inh: -21.9%; Pol beta inh: -12.6%; Pol iota inh: 71.2%; Pol kappa inh: -0.6%; WRN inhibitor: -2.2%

How did COCCCNC(=S)NNC(=O)c1ccccn1 do in these assays?
L3MBTL1 inh: 8.91µM*; POLH inh: -8.9%; Pol beta inh: 4.4%; Pol iota inh: 93.1%; Pol kappa inh: -11.5%; WRN inhibitor: 7.3%

What do the screens show for `CC(C)(O)c1ccc2c(c1)CCC1C(C)(C(=O)O)CCCC21C` (stereo not given)?
POLH inh: inconclusive; Pol beta inh: 39.8µM*; Pol iota inh: inconclusive; Pol kappa inh: -38.6%; WRN inhibitor: -10.7%

Results for O=S(=O)(O)c1ccc2c(c1)-c1nc-2nc2[nH]c(nc3nc(nc4[nH]c(n1)c1ccc(S(=O)(=O)O)cc41)-c1ccc(S(=O)(=O)O)cc1-3)c1ccc(S(=O)(=O)O)cc21 ?
Pol kappa inh: -94.5%[60.1 µM]

What do the screens show for `COc1ccc2nc(SCC(C)=O)c(C#N)cc2c1`?
L3MBTL1 inh: -0.4%; POLH inh: 1.0%; Pol beta inh: -28.0%; Pol iota inh: -18.0%; Pol kappa inh: -11.5%; WRN inhibitor: -24.4%

How did CCCCCCCCCC[n+]1ccc(/C=C/c2ccc(N(C)C)cc2)c2ccccc21 do in these assays?
Pol iota inh: 50.1µM*; Pol kappa inh: 39.8µM*

What do the screens show for `CCOc1ccc(C2C(C(=O)Nc3ccccc3)=C(C)N=c3s/c(=C/c4cccc(OCC(=O)O)c4)c(=O)n32)cc1` (stereo not given)?
L3MBTL1 inh: 35.5µM*; POLH inh: inconclusive; Pol beta inh: -27.8%; Pol iota inh: inconclusive; Pol kappa inh: -11.3%; WRN inhibitor: inconclusive

Screening data: PubChem BioAssay, National Center for Advancing Translational Sciences (NCATS)
